Measured values taken from PubChem BioAssay (NCATS).
Inconclusive results are not listed. Entries that show only a call come without a potency. Calls of active or inactive are those of the source. Unless noted, the call rests on the fitted dose curve; in most records, active means well fitted curve in the direction sought with a large enough effect; inconclusive means small, poorly fitted or top-dose-only effect, or another doubt; inactive means no such curve, though single readings can be large; an effect the other way counts as inactive or inconclusive.

Tested on: not listed separately
Assay: Cell Viability - H-4-II-E (AID 543);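 further: cells exposed to compound for 40 hours; nearly all actives have a fitted effect of over 35% in size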
Conditions: H-4-II-E rat hepatoma viability; series mostly up to 92.2 µM
Method in brief: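 qHTS, rat hepatoma H-4-II-E, 1500 cells/well; 40 hr compound exposure, 37 °C; CellTiter-Glo ATP luminescence after 20 min RT; AC50 by standard Hill fit.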

| Compound | outcome |
| --- | --- |
| Cc1occc(=O)c1O | inactive |
| C=C(C)[C@H]1CC=C(C)C(=O)C1 | inactive |
| COS(C)(=O)=O | inactive |
| CC1=CC(=O)CC(C)(C)C1(O)/C=C/C(C)=C\C(=O)O (stereo not given) | inactive |
| C=CC(C)(O)CCC=C(C)C (stereo not given) | inactive |

Tested on: not listed separately
Assay: Cell Viability - SH-SY5Y (AID 544);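 further: cells exposed to compound for 40 hours; nearly all actives have a fitted effect of over 55% in size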
Conditions: SH-SY5Y neuroblastoma cell viability; series mostly up to 92.2 µM
Method in brief: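 SH-SY5Y, 1500 cells/well, 5 hr pre-incubation 37 °C; cpd 40 hr 37 °C; CellTiter-Glo 20 min RT; luminescence (ATP) read. qHTS concentration-response, Hill fit → AC50. Tamoxifen, doxorubicin as positive controls.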

| Compound | outcome |
| --- | --- |
| Cc1occc(=O)c1O | inactive |
| C=C(C)[C@H]1CC=C(C)C(=O)C1 | inactive |
| COS(C)(=O)=O | inactive |
| CC1=CC(=O)CC(C)(C)C1(O)/C=C/C(C)=C\C(=O)O (stereo not given) | inactive |
| C=CC(C)(O)CCC=C(C)C (stereo not given) | inactive |

Tested on: not listed separately
Assay: Cell Viability - Renal Proximal Tubule (AID 545);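 further: cells exposed to compound for 40 hours; nearly all actives have a fitted effect of over 40% in size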
Conditions: renal proximal tubule cells viability, primary cells of rat origin; series mostly up to 91.7 µM
Method in brief: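 Rat kidney proximal tubule cells, freshly isolated; 1000 cells/well, 5 hr settle, compound 40 hr 37 °C. CellTiter-Glo 20 min RT, luminescence read. AC50 by standard Hill fit.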

| Compound | outcome |
| --- | --- |
| Cc1occc(=O)c1O | inactive |
| C=C(C)[C@H]1CC=C(C)C(=O)C1 | inactive |
| COS(C)(=O)=O | inactive |
| CC1=CC(=O)CC(C)(C)C1(O)/C=C/C(C)=C\C(=O)O (stereo not given) | inactive |
| C=CC(C)(O)CCC=C(C)C (stereo not given) | inactive |

Tested on: not listed separately
Assay: Cell Viability - Mesenchymal (AID 546);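 further: cells exposed to compound for 40 hours before reading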
Conditions: mesenchymal cells viability, qHTS; series mostly up to 91.7 µM
Method in brief: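 In this qHTS cytotoxicity format, glomerulus-derived human mesenchymal kidney cells received compound for 40 hr, then luciferase-based ATP quantitation. Concentration-response data were fitted with the Hill equation.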

| Compound | Potency |
| --- | --- |
| Cc1occc(=O)c1O | inactive |
| C=C(C)[C@H]1CC=C(C)C(=O)C1 | inactive |
| COS(C)(=O)=O | inactive |
| CC1=CC(=O)CC(C)(C)C1(O)/C=C/C(C)=C\C(=O)O (stereo not given) | inactive |
| C=CC(C)(O)CCC=C(C)C (stereo not given) | inactive |

Target: 3',5'-cyclic-AMP phosphodiesterase 4B (Homo sapiens) (UniProt Q07343)
Assay: qHTS Assay for Inhibitors of PDE-IV (AID 607; active means well fitted activation curve with a large enough effect in the main read-out, with a control signal flat, not every such curve was filed as active)
Conditions: HEK293 ACTOne CNG channel cells, membrane potential fluorescence; series mostly up to 22.9 µM
Method in brief: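 ACTOne HEK293 cells carry a modified cAMP-gated CNG channel and express endogenous PDE4; plated 1000 cells/well, compounds up to 22.9 uM final. Membrane-potential dye fluorescence (ex 535/em 590) was read; parental cells received 10 uM forskolin + 100 uM RO 20-1724.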

3',5'-cyclic-AMP phosphodiesterase 4B (Homo sapiens), sequence (Q07343 whole entry, looked up): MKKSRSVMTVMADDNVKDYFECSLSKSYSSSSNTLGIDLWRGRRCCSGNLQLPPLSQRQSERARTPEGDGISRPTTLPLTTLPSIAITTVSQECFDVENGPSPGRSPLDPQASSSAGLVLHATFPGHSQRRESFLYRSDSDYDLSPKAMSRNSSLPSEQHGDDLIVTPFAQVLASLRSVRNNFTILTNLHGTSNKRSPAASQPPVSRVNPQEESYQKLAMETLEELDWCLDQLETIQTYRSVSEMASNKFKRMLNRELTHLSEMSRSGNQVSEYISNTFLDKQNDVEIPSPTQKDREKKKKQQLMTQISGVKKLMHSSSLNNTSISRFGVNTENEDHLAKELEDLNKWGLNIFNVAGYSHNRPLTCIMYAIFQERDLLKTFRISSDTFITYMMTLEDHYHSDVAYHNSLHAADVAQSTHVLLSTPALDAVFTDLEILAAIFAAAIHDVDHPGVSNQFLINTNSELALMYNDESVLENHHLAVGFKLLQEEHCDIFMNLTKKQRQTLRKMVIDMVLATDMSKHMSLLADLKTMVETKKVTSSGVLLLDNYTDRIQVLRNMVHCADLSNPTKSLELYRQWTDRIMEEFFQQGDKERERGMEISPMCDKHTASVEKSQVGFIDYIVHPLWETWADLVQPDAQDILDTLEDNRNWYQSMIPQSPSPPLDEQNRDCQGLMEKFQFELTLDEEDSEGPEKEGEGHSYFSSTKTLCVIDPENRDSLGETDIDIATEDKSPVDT

| Compound | Potency |
| --- | --- |
| COCCn1c(=O)c(C)nc2cnc(Nc3ccccc3)nc21 | inactive |
| COc1cccc(Cn2c(=O)cnc3cnc(N4CCN(C)CC4)nc32)c1 | inactive |
| CN1CCN(c2ccnc(-c3ccc(N(C)C)cc3)n2)CC1 | inactive |
| COc1ncc2nc(-c3cccs3)c(=O)n(C)c2n1 | inactive |
| CN1CCCC[C@@H]1CCN1c2ccccc2Sc2ccc(S(C)=O)cc21 (stereo not given in full) | inactive |
| COC(=O)C1=CO[C@@H](C)[C@H]2CN3CCc4c([nH]c5ccccc45)[C@@H]3C[C@H]12 | inactive |
| CC12CC[C@@H]3c4ccc(OS(=O)(=O)O)cc4CC[C@H]3C1CCC2=O (stereo not given in full) | inactive |
| CN(C)C(=O)c1ccc(-c2nc(N(C)C)c3ccccc3n2)cc1 | inactive |
| CC(C)(S)[C@H](N)C(=O)O | inactive |
| CN1CCN(c2ncc3ncc(=O)n(-c4ccccc4)c3n2)CC1 | inactive |
| CN(C)CC/C=C1\c2ccccc2CSc2ccccc21 | inactive |
| Cc1cnc(CNc2ncnc3ccc(-c4ccccc4C(F)(F)F)cc23)cn1 | inactive |
| C[C@@H]1CCC[C@H](C)N1NC(=O)c1ccc(Cl)c(S(N)(=O)=O)c1 | inactive |
| COc1ccccc1CNc1cc(-c2cccc(C#N)c2)ncn1 | inactive |
| CC(C)N1CCN(c2ccc(OC[C@@H]3CO[C@@](Cn4cncn4)(c4ccc(Cl)cc4Cl)O3)cc2)CC1 | inactive |

Tested on: not listed separately
Assay: Cellular Toxicity (caspase-3) HepG2 (AID 654);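 further: cells exposed to compound for 16 hours before reading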
Conditions: HepG2 caspase-3 activation, luminescence, 0% = DMSO only, 100% = tamoxifen; series mostly up to 92.2 µM
Method in brief: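 Luminescent Caspase-Glo 3/7 readout after 16 hr compound exposure of human hepatocellular carcinoma HepG2 cells at 37 °C; qHTS concentration-response, normalized DMSO = 0%, 100 uM tamoxifen = 100%; AC50 by standard Hill equation.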

| Compound | outcome |
| --- | --- |
| Cc1occc(=O)c1O | inactive |
| C=C(C)[C@H]1CC=C(C)C(=O)C1 | inactive |
| COS(C)(=O)=O | inactive |
| CC1=CC(=O)CC(C)(C)C1(O)/C=C/C(C)=C\C(=O)O (stereo not given) | inactive |
| C=CC(C)(O)CCC=C(C)C (stereo not given) | inactive |

Tested on: not listed separately
Assay: Cellular Toxicity (caspase-3) Jurkat (AID 655);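 further: cells exposed to compound for 16 h at 37 °C before reading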
Conditions: Jurkat caspase-3 activation, luminescence, DMSO = 0%, tamoxifen = 100%; series mostly up to 92.2 µM
Method in brief: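 Luminescent caspase-3/7 readout (aminoluciferin substrate cleavage) in human T-cell leukemia Jurkat cells after 16 hr compound exposure. Concentration-response normalized to DMSO and 100 uM tamoxifen; AC50 by standard Hill equation.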

| Compound | outcome |
| --- | --- |
| Cc1occc(=O)c1O | inactive |
| C=C(C)[C@H]1CC=C(C)C(=O)C1 | inactive |
| COS(C)(=O)=O | inactive |
| CC1=CC(=O)CC(C)(C)C1(O)/C=C/C(C)=C\C(=O)O (stereo not given) | inactive |
| C=CC(C)(O)CCC=C(C)C (stereo not given) | inactive |

Tested on: not listed separately
Assay: Cellular Toxicity (caspase-3) HUV-EC-C (AID 656)
Conditions: HUV-EC-C cells, caspase-3 activation (apoptosis), vehicle = 0, 100 µM tamoxifen = 100%; series mostly up to 92.2 µM
Method in brief: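 Luminescent caspase-3/7 activation (aminoluciferin substrate cleavage) in HUV-EC-C cells after 16 hr compound exposure, 37°C. Signal normalized to DMSO basal and 100 uM tamoxifen as 100%; AC50 from concentration-response fitted with the Hill equation.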

| Compound | outcome |
| --- | --- |
| Cc1occc(=O)c1O | inactive |
| C=C(C)[C@H]1CC=C(C)C(=O)C1 | inactive |
| COS(C)(=O)=O | inactive |
| CC1=CC(=O)CC(C)(C)C1(O)/C=C/C(C)=C\C(=O)O (stereo not given) | inactive |
| C=CC(C)(O)CCC=C(C)C (stereo not given) | inactive |

Tested on: not listed separately
Assay: Cellular Toxicity (caspase-3) SHSY5Y (AID 657);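 further: cells exposed to compound for 16 hours at 37 °C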
Conditions: SH-SY5Y caspase-3 activation, DMSO zero, 10 µM staurosporine = 100%; series mostly up to 91.7 µM
Method in brief: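 Luminescent caspase-3/7 readout (aminoluciferin release) in SH-SY5Y cells after 16 h compound exposure in complete medium. Activity scaled between DMSO basal and 10 uM staurosporine as 100%; concentration-response fitted to Hill equation for AC50.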

| Compound | outcome |
| --- | --- |
| Cc1occc(=O)c1O | inactive |
| C=C(C)[C@H]1CC=C(C)C(=O)C1 | inactive |
| COS(C)(=O)=O | inactive |
| CC1=CC(=O)CC(C)(C)C1(O)/C=C/C(C)=C\C(=O)O (stereo not given) | inactive |
| C=CC(C)(O)CCC=C(C)C (stereo not given) | inactive |

Tested on: not listed separately
Assay: Cellular Toxicity (caspase-3) BJ (AID 658);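 further: cells exposed to compound for 16 hours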
Conditions: BJ fibroblasts, luminescence, normalized: DMSO 0%, staurosporine 100%; series mostly up to 91.7 µM
Method in brief: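 Plated BJ cells (1000/well) rested 5 hr, received compound for 16 hr at 37 °C, then Caspase-Glo 3/7 reagent for 1 hr at room temperature before luminescence reading.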

| Compound | outcome |
| --- | --- |
| Cc1occc(=O)c1O | inactive |
| C=C(C)[C@H]1CC=C(C)C(=O)C1 | inactive |
| COS(C)(=O)=O | inactive |
| CC1=CC(=O)CC(C)(C)C1(O)/C=C/C(C)=C\C(=O)O (stereo not given) | inactive |
| C=CC(C)(O)CCC=C(C)C (stereo not given) | inactive |

Tested on: not listed separately
Assay: Cellular Toxicity (caspase-3) MRC-5 (AID 659)
Conditions: MRC-5 cells, luminescence, normalized: DMSO 0%, 10 µM staurosporine 100%; series mostly up to 91.7 µM
Method in brief: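 Apoptosis readout in MRC-5 cells: luciferase light generated after caspase 3/7 cleaves a peptide-aminoluciferin substrate, measured post 16 hr compound incubation at 37 °C.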

| Compound | outcome |
| --- | --- |
| Cc1occc(=O)c1O | inactive |
| C=C(C)[C@H]1CC=C(C)C(=O)C1 | inactive |
| COS(C)(=O)=O | inactive |
| CC1=CC(=O)CC(C)(C)C1(O)/C=C/C(C)=C\C(=O)O (stereo not given) | inactive |
| C=CC(C)(O)CCC=C(C)C (stereo not given) | inactive |

Tested on: not listed separately
Assay: Cellular Toxicity (caspase-3) Mesangial (AID 660);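 further: combined caspase 3 and 7 activity read by Caspase-Glo luminescence; cells exposed to compound for 16 h before the caspase read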
Conditions: mesangial cells, normalized: DMSO 0%, 100 µM tamoxifen 100%; series mostly up to 91.7 µM
Method in brief: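 Luminescent Caspase-Glo 3/7 readout (aminoluciferin substrate cleavage, 20 min RT) after 16 h compound exposure at 37 °C of normal human mesangial cells. Signal increase normalized between DMSO basal and 100 uM tamoxifen; Hill-equation AC50.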

| Compound | outcome |
| --- | --- |
| Cc1occc(=O)c1O | inactive |
| C=C(C)[C@H]1CC=C(C)C(=O)C1 | inactive |
| COS(C)(=O)=O | inactive |
| CC1=CC(=O)CC(C)(C)C1(O)/C=C/C(C)=C\C(=O)O (stereo not given) | inactive |
| C=CC(C)(O)CCC=C(C)C (stereo not given) | inactive |

Tested on: not listed separately
Assay: Cellular Toxicity (caspase-3) SK-N-SH (AID 661);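 further: cells exposed to compound for 16 hours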
Conditions: SK-N-SH caspase-3 activation, qHTS, DMSO as zero, staurosporine as full; series mostly up to 91.7 µM
Method in brief: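 Luminescent Caspase-Glo 3/7 read-out after 16 hr compound exposure of SK-N-SH neuroblastoma cells at 37 °C. Signal increase normalized to DMSO (basal) and 10 uM staurosporine (100%); AC50 from Hill equation fits of qHTS concentration-response data.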

| Compound | outcome |
| --- | --- |
| Cc1occc(=O)c1O | inactive |
| C=C(C)[C@H]1CC=C(C)C(=O)C1 | inactive |
| COS(C)(=O)=O | inactive |
| CC1=CC(=O)CC(C)(C)C1(O)/C=C/C(C)=C\C(=O)O (stereo not given) | inactive |
| C=CC(C)(O)CCC=C(C)C (stereo not given) | inactive |

Tested on: not listed separately
Assay: Cellular Toxicity (caspase-3) H-4-II-E (AID 663);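 further: cells exposed to compound for 16 hr before readout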
Conditions: H-4-II-E rat hepatoma, scaled: DMSO 0%, 100 µM tamoxifen 100%; series mostly up to 92.2 µM
Method in brief: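 Caspase 3/7 activation measured in H-4-II-E cells in complete culture medium after 16 hr treatment at 37 °C, using luciferase-coupled substrate readout; AC50 values come from Hill-equation fits of normalized concentration-response data.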

| Compound | outcome |
| --- | --- |
| Cc1occc(=O)c1O | inactive |
| C=C(C)[C@H]1CC=C(C)C(=O)C1 | inactive |
| COS(C)(=O)=O | inactive |
| CC1=CC(=O)CC(C)(C)C1(O)/C=C/C(C)=C\C(=O)O (stereo not given) | inactive |
| C=CC(C)(O)CCC=C(C)C (stereo not given) | inactive |

Tested on: not listed separately
Assay: Cellular Toxicity (caspase-3) Hek293 (AID 664);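 further: cells exposed to compound for 16 h at 37 °C before readout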
Conditions: HEK293 caspase-3 activation, DMSO = 0%, 100 µM tamoxifen = 100%; series mostly up to 92.2 µM
Method in brief: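 Luminescent Caspase-Glo 3/7 readout (aminoluciferin release) in HEK293 cells after 16 h compound treatment, 37 °C. Normalization: DMSO = basal, 100 uM tamoxifen = 100% stimulation. Concentration-response fitted with standard Hill equation for AC50.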

| Compound | outcome |
| --- | --- |
| Cc1occc(=O)c1O | inactive |
| C=C(C)[C@H]1CC=C(C)C(=O)C1 | inactive |
| COS(C)(=O)=O | inactive |
| CC1=CC(=O)CC(C)(C)C1(O)/C=C/C(C)=C\C(=O)O (stereo not given) | inactive |
| C=CC(C)(O)CCC=C(C)C (stereo not given) | inactive |
